Data taken from PubChem BioAssay (NCATS).
Results filed as inconclusive are left out. A call without a number means that no potency is given here. Active and inactive are the calls of the source. The call rests on the fitted dose curve; in most records, active means well fitted curve in the direction sought with a large enough effect; inconclusive means small, poorly fitted or top-dose-only effect, or another doubt; inactive means no such curve, though single readings can be large; an effect the other way counts as inactive or inconclusive.

Experiments:
[1] = UWB1.289 Cancer Cell Toxicity qHTS against the NCATS CANVASS Library (AID 1347347); further: nearly all actives have a fitted effect of over 60% in size; further: potency means the concentration at half of the fitted maximal effect
Method in brief: (§1)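 Viability read-out: CellTiter-Glo luminescence after 72 h compound exposure at 37 °C/5% CO2. Cells plated at 1000/well, 4 h pre-incubation; 11-point titration. Bortezomib served as control.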

[2] = HEK293 18hr Apoptosis Induction qHTS against the NCATS CANVASS Library (AID 1347357); further: potency means the concentration at half of the fitted maximal effect
Method in brief: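 HEK293 cells (500/well, DMEM + 10% FBS) treated with an 11-point series for 18 h at 37 degrees C. Caspase-3/7 activity read by Caspase-Glo luminescence after 15 min at room temperature.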

[3] = HPAF-II 18hr Apoptosis Induction qHTS against the NCATS CANVASS Library (AID 1347360); further: potency means the concentration at half of the fitted maximal effect
Method in brief: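 HPAF-II cells at 500/well were exposed for 18 h at 37 C to an 11-point compound series. Caspase-3/7 activity was read by Caspase-Glo luminescence after 15 min at RT.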

[4] = target: Luciferin 4-monooxygenase (Photinus pyralis) (UniProt P08659); experiment: Firefly luciferase counterscreen qHTS: Assay Interference Panel against the NCATS CANVASS Library (AID 1347363); further: potency means the concentration at half of the fitted maximal effect
Method in brief: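 Purified P. pyralis luciferase was added to compounds (11-point series) preincubated 15 min at room temperature with substrate containing 0.013 mM D-luciferin and 0.013 mM ATP; luminescence was read after 5 min.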

[5] = KB-8-5-11 Cancer Cell Toxicity qHTS against the NCATS CANVASS Library (AID 1347364); further: nearly all actives have a fitted effect of over 75% in size; further: potency means the concentration at half of the fitted maximal effect
Method in brief: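 KB-8-5-11 cells, 500/well in DMEM + 10% FBS, given compounds in an 11-point series. Incubated 72 h at 37 °C. Viability by CellTiter-Glo luminescence. Confirmation also run with 1 uM tariquidar.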

[6] = DH5-alpha competent E. coli microbial cell viability qHTS against the NCATS CANVASS Library (AID 1347377); settings: outcome: dose series up to 46.1 µM unless noted
Method in brief: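 DH5-alpha E. coli suspension was exposed to an 11-point compound series overnight at 37 °C. Viable cells quantified by ATP luminescence (BacTiter-Glo) after 20 min at room temperature.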

[7] = qHTS for Antimalaria activity screened against the NCATS CANVASS Library (AID 1347380); further: nearly all actives have a fitted effect of over 40% in size; further: potency means the concentration at half of the fitted maximal effect
Method in brief: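 Red blood cells infected with P. falciparum Dd2 (2.5% hematocrit final, 0.3% parasitemia) were exposed to compounds in an 11-point qHTS series for 72 hr at 37C under 5% O2 and 5% CO2. Lysis buffer with SYBR Green was then added for 18 hr, and fluorescence was read at 485/535 nm.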

[8] = Inflammasome Signaling qHTS Counterscreen: IL-1-beta AlphaLISA counterscreen against the NCATS CANVASS Library (AID 1347381);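 further: cell-free check with purified IL-1β in medium and no THP-1 cells; series mostly up to about 57 µM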
Method in brief: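 Cell-free interference check: compounds added to medium spiked with 4 pg purified IL-1β. Anti-IL-1β acceptor beads (6 ug/mL) with 0.6 nM biotinylated antibody added for 1 h at RT, then streptavidin donor beads (24 ug/mL) for 30 min in the dark. AlphaLISA read at 680/615 nm.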

[9] = Panc-1005 Cancer Cell Toxicity qHTS against the NCATS CANVASS Library (AID 1347349); further: nearly all actives have a fitted effect of over 60% in size; further: potency means the concentration at half of the fitted maximal effect
Method in brief: as §1

Luciferin 4-monooxygenase (Photinus pyralis), sequence (P08659 whole entry, looked up): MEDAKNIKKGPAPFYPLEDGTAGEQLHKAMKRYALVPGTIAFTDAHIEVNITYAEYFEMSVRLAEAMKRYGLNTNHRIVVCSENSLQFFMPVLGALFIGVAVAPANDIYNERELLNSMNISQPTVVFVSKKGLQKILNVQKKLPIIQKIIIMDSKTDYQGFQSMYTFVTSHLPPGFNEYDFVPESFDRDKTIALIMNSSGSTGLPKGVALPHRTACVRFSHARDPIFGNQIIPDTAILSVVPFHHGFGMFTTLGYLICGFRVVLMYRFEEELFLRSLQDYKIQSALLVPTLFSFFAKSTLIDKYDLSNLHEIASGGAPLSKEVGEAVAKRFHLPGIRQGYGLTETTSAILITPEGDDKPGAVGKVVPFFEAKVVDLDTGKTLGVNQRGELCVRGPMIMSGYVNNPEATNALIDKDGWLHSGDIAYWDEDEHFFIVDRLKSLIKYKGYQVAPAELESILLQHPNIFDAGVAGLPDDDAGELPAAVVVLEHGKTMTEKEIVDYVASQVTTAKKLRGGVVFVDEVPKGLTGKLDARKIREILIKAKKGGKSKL

| Structure (SMILES) | Potency [1] | Potency [2] | Potency [3] | Potency [4] | Potency [5] | outcome [6] | Potency [7] | outcome [8] | Potency [9] |
| --- | --- | --- | --- | --- | --- | --- | --- | --- | --- |
| Oc1ccc(/C=C2/c3cc(O)cc(O)c3C(c3ccc(O)cc3)[C@H]2c2cc(O)cc(O)c2)cc1 (stereo not given in full) | 3750 nM (active) | inactive | inactive | inactive | inactive | inactive | inactive | inactive | – |
| CC(C)=CCC[C@@H](C)[C@@H]1CC[C@@]2(C)C[C@H]3C(C)=CC(=O)[C@@H]3/C(C=O)=C\C[C@H]12 | 6660 nM (active) | – | – | inactive | 10500 nM (active) | inactive | – | inactive | – |
| C=C1C[C@@]23C=CC(=O)[C@@](C)(CCC(=O)Nc4c(O)ccc(C(=O)O)c4O)C2C[C@@H]1CC3 (stereo not given in full) | inactive | – | – | inactive | – | – | inactive | inactive | – |
| O=c1cc(-c2ccc(O)c(O[C@@H]3O[C@H](CO)[C@@H](O)[C@H](O)[C@H]3O)c2)oc2cc(O[C@@H]3O[C@H](CO)[C@@H](O)[C@H](O)[C@H]3O)cc(O)c12 | – | inactive | – | – | inactive | inactive | 4.7 nM (active) | – | – |
| CN1C(=O)C2C(N=CN2C)N(C)C1=O (stereo not given) | inactive | – | – | inactive | inactive | – | inactive | inactive | – |
| CCCCCC[C@H](CCCCC[C@@H](O)C(N)=O)OC(=O)[C@@H]1CC=CN1C(=O)c1ccccc1O | 6660 nM (active) | inactive | inactive | inactive | – | – | – | inactive | inactive |
| O=C1CC(c2cc(O)cc(O)c2)Oc2cc(O)ccc21 (stereo not given) | – | – | inactive | – | – | – | inactive | inactive | inactive |
| C[C@@H](O)[C@H]1OC(=O)C=C2[C@]3(C)[C@H]4[C@H](OC(=O)[C@@]4(C)[C@@H](O)[C@H]4O[C@H]43)[C@H]3O[C@@]231 | 2650 nM (active) | – | inactive | – | 1480 nM (active) | inactive | 594 nM (active) | inactive | – |
| C/C=C1/CC[C@@H]2c3[nH]c4ccccc4c3CCN2C1 | – | – | inactive | – | inactive | inactive | – | inactive | – |
| C=C(C)C(=O)O[C@H]1C[C@H](C)[C@@H](OC(C)=O)CC[C@@]2(C)O[C@@H]2[C@H]2OC(=O)C(COC(C)=O)=C12 | 6660 nM (active) | – | – | – | – | – | – | inactive | – |
| C[C@@H]1O[C@@H](Oc2c(-c3ccc(O)cc3)oc3cc(O)cc(O)c3c2=O)[C@H](O)[C@H](O)[C@H]1O | inactive | inactive | inactive | inactive | inactive | inactive | inactive | – | inactive |
| C/C(=C\[C@H](C)C(=O)CCCC1CC(=O)NC(=O)C1)C(O)[C@@H](C)[C@H](O)C/C=C/CC/C=C/C(=O)O (stereo not given in full) | inactive | – | inactive | – | – | inactive | inactive | inactive | – |
| CC1=CC2=C[C@H](C)C[C@@]23OC(=C(C)C3=O)CC(C)(C)/C=C/C1=O | – | – | – | inactive | 2090 nM (active) | – | 2360 nM (active) | – | 943 nM (active) |
| C=C(C)CC[C@H](Cc1c(O)cc(O)c2c1O[C@H](c1ccc(O)cc1O)CC2=O)C(=C)C | – | – | – | inactive | inactive | – | 5.9 nM (active) | inactive | – |
| C=CC(C)(C)C(=O)[C@@H](C)[C@@H]1CC[C@](C)(C=C)O1 | – | inactive | inactive | – | inactive | – | inactive | – | inactive |
| CCCCCCC[C@@H](C/C=C/CCC(=O)NCCc1c[nH]c2ccccc12)OC | – | inactive | inactive | – | inactive | – | – | inactive | inactive |
| CN1C(=O)[C@]23SS[C@@]1(C)C(=O)N2[C@H]1Nc2ccccc2[C@]1(c1c[nH]c2ccccc12)[C@@H]3O | 747 nM (active) | 8330 nM (active) | 469 nM (active) | inactive | 2350 nM (active) | inactive | – | – | – |
| CC(=O)[C@@H]1[C@@H](O)C[C@H]2[C@]3(C)CC[C@H]4C(C)(C)CCC[C@]4(CO)[C@H]3C[C@H]3OC(=O)[C@@H]1[C@@]32C | – | inactive | inactive | inactive | inactive | inactive | – | – | inactive |
| C=C1C(=O)O[C@H]2C[C@H](C)[C@@H]3CC(=O)C(C)=C3[C@H](O)[C@H]12 | – | – | – | inactive | – | – | – | – | – |
| COc1ccc(/C=C2\COc3cc(O)ccc3C2=O)cc1 | inactive | inactive | inactive | 485 nM (active) | – | – | – | – | – |
| CC12C[C@]3(O)O[C@@H](O1)[C@]1(COC(=O)c4ccccc4)[C@@H]3CC21OC1OC(CO)C(O)C(O)C1O (stereo not given in full) | – | inactive | inactive | inactive | – | inactive | inactive | – | inactive |
| CC1(C)CC[C@]2(C(=O)O)CC[C@]3(C)C(=CC[C@@H]4[C@@]5(C)C[C@@H](O)[C@H](O)C(C)(C)[C@@H]5CC[C@]43C)[C@@H]2C1 | 11800 nM (active) | inactive | – | inactive | – | – | – | inactive | – |
| CN1CC[C@]2(c3cccc4c3N[C@@H]3N(C)CC[C@]43[C@@]34CCN(C)[C@@H]3Nc3ccccc34)c3ccccc3N[C@H]12 | 18800 nM (active) | – | – | inactive | – | – | 1490 nM (active) | inactive | – |
